# Test results: PubChem BioAssay AID651925 (Vanderbilt Specialized Chemistry Center, 2012)
# Active and inactive are the calls of the source. No rule for the calls is given here.
# Molecular target: Muscarinic acetylcholine receptor M4 (Homo sapiens) (UniProt P08173)
# Assay: human M4 receptor potentiation, selectivity assay for M5 PAM project, CHO cells (AID 651925)
# Chain of Muscarinic acetylcholine receptor M4 (Homo sapiens) (P08173 whole entry, looked up): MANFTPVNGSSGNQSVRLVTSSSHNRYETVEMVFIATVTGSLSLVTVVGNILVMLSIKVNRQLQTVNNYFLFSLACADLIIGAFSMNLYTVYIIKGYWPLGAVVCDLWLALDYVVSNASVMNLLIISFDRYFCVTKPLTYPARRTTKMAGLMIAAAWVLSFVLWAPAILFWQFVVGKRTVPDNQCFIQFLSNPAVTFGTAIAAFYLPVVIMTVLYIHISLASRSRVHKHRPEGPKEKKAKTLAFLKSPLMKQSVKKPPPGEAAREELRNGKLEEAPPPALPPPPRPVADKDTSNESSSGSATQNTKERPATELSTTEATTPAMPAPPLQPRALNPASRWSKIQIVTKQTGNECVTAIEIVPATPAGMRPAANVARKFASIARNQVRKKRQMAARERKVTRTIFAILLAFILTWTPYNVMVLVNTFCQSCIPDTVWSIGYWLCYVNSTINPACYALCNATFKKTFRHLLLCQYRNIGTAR
smiles,measurement,value
O=C1C(=O)N(CCOc2ccccc2)c2ccc(OC(F)(F)F)cc21,outcome,inactive
